Outcome and AC50 data for 28 molecules are collected here from PubChem BioAssay (EPA / NIEHS).

Molecules are shown by their SMILES. Calls of active or inactive are those of the source. Rule for the calls: active = hit-call score of the fitted dose curve at least 0.9, where 1 is the maximum; inactive = score below 0.9.

Chain of CCAAT/enhancer-binding protein beta (Homo sapiens) (P17676 whole entry, looked up): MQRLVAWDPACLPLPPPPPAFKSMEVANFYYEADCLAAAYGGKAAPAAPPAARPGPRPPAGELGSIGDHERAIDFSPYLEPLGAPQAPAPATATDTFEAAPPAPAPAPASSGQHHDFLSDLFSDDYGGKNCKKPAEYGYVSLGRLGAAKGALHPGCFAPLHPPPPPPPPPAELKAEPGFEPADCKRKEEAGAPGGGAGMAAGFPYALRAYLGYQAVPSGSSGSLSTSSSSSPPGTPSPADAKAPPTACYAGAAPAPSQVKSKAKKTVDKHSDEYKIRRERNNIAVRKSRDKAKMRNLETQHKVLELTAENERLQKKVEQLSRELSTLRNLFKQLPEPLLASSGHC

The first experiment addresses CCAAT/enhancer-binding protein beta (Homo sapiens) (UniProt P17676). Briefly: ATG_C_EBP_CIS: Attagene CIS-FACTORIAL HepG2 Assay for human CCAAT/Enhancer Binding Protein (C/EBP) beta (AID 2282927). As to conditions: HepG2 Attagene cis-factorial transcription factor reporter; actives raise or lower the signal. An outline of the steps: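 RT-PCR/capillary electrophoresis fluorescence of reporter mRNA, 24 h post-dose, in HepG2 cells carrying transfected cis-promoter reporter units. Bidirectional curve fitting against DMSO baseline captures gain or loss of signal.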
On to `Nc1ccc(N=Nc2ccccc2)cc1`, for which the outcome was inactive.
The same measure, in the same setting: the result for `O=C(O)C1C2CCC(O2)C1C(=O)O` (stereo unspecified) reads “inactive”; that for `O=C(Nc1ccccc1)c1ccccc1I`, “inactive”.
Consider `CC(O)CCO` (stereo unspecified), for which the outcome was inactive.
Still for that read-out and setting: to `CC(C)(C)OOC(C)(C)CCC(C)(C)OOC(C)(C)C` belongs “inactive”; to `O=C(Oc1ccc(Br)cc1)N1CCN2CCC1CC2`, “inactive”.
In the case of `[O-][Cl+]O`, the outcome was inactive.
Still for that read-out and setting: to `Nc1ccc(Cl)cc1N` belongs “inactive”.
Consider `COc1cc(C=O)cc2c1[C@H](COC(N)=O)[C@]1(OC(C)=O)ON2C[C@H]2[C@@H]1N2C(C)=O`, for which the AC50 was 61 µM (active).
With `Nc1ccc([N+](=O)[O-])cc1`, the result was inactive.
Same read-out and setting: to `OCCCBr` belongs “inactive”.
The same measure, in the same setting: the result for `CNC(=O)Oc1cccc2c1OC(C)(C)C2` reads “inactive”.
Regarding `N#CC(Br)(Br)C(N)=O`, the outcome was inactive.
For the molecule `Clc1ccc(C(c2ccc(Cl)cc2)C(Cl)Cl)cc1`, the AC50 is 54.8 µM (active).
Regarding `Cc1ccc(N=C=O)cc1N=C=O`, the result was inactive.
Still for that read-out and setting: the result for `c1ccc2c(c1)-c1cccc3cccc-2c13` reads “inactive”.
In the case of `ClC1=C(Cl)C2(Cl)C3C(Cl)C=CC3C1(Cl)C2(Cl)Cl` (stereo unspecified), the outcome was inactive.
On to `COC(=O)c1ccccc1N`, for which the result was inactive.
On the same count and under the same terms, to `c1ccc(NNc2ccccc2)cc1` belongs “inactive”.
On to `c1ccc(C2CO2)cc1` (stereo unspecified), for which the result was inactive.
In the case of `c1ccc2c(c1)oc1ccccc12`, the outcome was inactive.
Same read-out and setting: to `O=Cc1ccco1` belongs “inactive”; to `CCC(C)c1ccc(O)cc1` (stereo unspecified), “inactive”.
In the case of `CCOc1cccc(C2(N3CCN(c4ccccc4)CC3)CCC(C)CC2)c1` (stereo unspecified), the result was inactive.
Same read-out and setting: to `COP(=S)(OC)SCN1C(=O)c2ccccc2C1=O` belongs “inactive”; to `[Cl-].[Cl-].[Hg+2]`, “inactive”.
Same read-out and setting: the result for `CCN(CC)N=O` reads “inactive”; that for `O=C(N[C@H](c1ccccc1)[C@@H]1CN2CCC1CC2)c1c(Cl)ccc(C(F)(F)F)c1Cl`, “inactive”.

Tested on in a further experiment: not listed separately
The experiment is described as follows: ATG_CMV_CIS: Attagene CIS-FACTORIAL HepG2 Assay for human CMV (Internal Marker) (AID 2282928).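 Note: endpoint acts as a background internal control marker rather than a target.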 The note with it: HepG2 CMV promoter reporter, transcription factor profiling; actives raise or lower the signal. Put shortly:
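Cell system: HepG2, transiently transfected multiple reporter units under cis promoters. Exposure: 24 h. Detection: RT-PCR, FAM labeling, HpaI digestion, capillary electrophoresis. Analysis: bidirectional, DMSO baseline.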
Take `Nc1ccc(N=Nc2ccccc2)cc1`: the molecule was called inactive.
Take `O=C(O)C1C2CCC(O2)C1C(=O)O` (stereo unspecified): the AC50 is 77.8 µM (active).
`O=C(Nc1ccccc1)c1ccccc1I`: the call was inactive.
Take `CC(O)CCO` (stereo unspecified): the result was inactive.
For `CC(C)(C)OOC(C)(C)CCC(C)(C)OOC(C)(C)C`, the AC50 was 90.1 µM (active).
As for `O=C(Oc1ccc(Br)cc1)N1CCN2CCC1CC2`, the molecule was called inactive.
The same measure, in the same setting: to `[O-][Cl+]O` belongs “inactive”.
Consider `Nc1ccc(Cl)cc1N`, for which the AC50 was 6.32 µM (active).
In the case of `COc1cc(C=O)cc2c1[C@H](COC(N)=O)[C@]1(OC(C)=O)ON2C[C@H]2[C@@H]1N2C(C)=O`, the call was inactive.
The same measure, in the same setting: the result for `Nc1ccc([N+](=O)[O-])cc1` reads “inactive”.
On the same count and under the same terms, the result for `OCCCBr` reads “inactive”; that for `CNC(=O)Oc1cccc2c1OC(C)(C)C2`, “inactive”; that for `N#CC(Br)(Br)C(N)=O`, “inactive”.
Turning to `Clc1ccc(C(c2ccc(Cl)cc2)C(Cl)Cl)cc1`, the AC50 is 52.9 µM (active).
Consider `Cc1ccc(N=C=O)cc1N=C=O`, for which the call was inactive.
On the same count and under the same terms, to `c1ccc2c(c1)-c1cccc3cccc-2c13` belongs “inactive”.
As for `ClC1=C(Cl)C2(Cl)C3C(Cl)C=CC3C1(Cl)C2(Cl)Cl` (stereo unspecified), the AC50 is 100 µM (active).
Regarding `COC(=O)c1ccccc1N`, the molecule was classed as inactive.
On the same count and under the same terms, the result for `c1ccc(NNc2ccccc2)cc1` reads “inactive”.
On the same count and under the same terms, to `c1ccc(C2CO2)cc1` (stereo unspecified) belongs “inactive”; to `c1ccc2c(c1)oc1ccccc12`, “inactive”; to `O=Cc1ccco1`, “inactive”.
`CCC(C)c1ccc(O)cc1` (stereo unspecified): the AC50 was 65.8 µM (active).
With `CCOc1cccc(C2(N3CCN(c4ccccc4)CC3)CCC(C)CC2)c1` (stereo unspecified), the call was inactive.
On to `COP(=S)(OC)SCN1C(=O)c2ccccc2C1=O`, for which the outcome was inactive.
The same measure, in the same setting: the result for `[Cl-].[Cl-].[Hg+2]` reads “inactive”; that for `CCN(CC)N=O`, “inactive”; that for `O=C(N[C@H](c1ccccc1)[C@@H]1CN2CCC1CC2)c1c(Cl)ccc(C(F)(F)F)c1Cl`, “inactive”.
